Experimental data: the supplement of paper PMC7411054
Structures can show the parent of a compound that is named as a salt.

Legend:
Conditions in all cases: treatment time: 24 h
A549-ACTB-RAB5A [1] = test: lowest phenotypically active concentration; higher = less potent
How it was run: (§1)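 The reporter lines, fifteen in total and built by gene editing in A549, HepG2 and WPMY1 cells, used BFP for segmentation alongside GFP and RFP/FusionRed markers. Each was treated at 0.3, 1, 3 or 9 µM for 24 h in four wells and then imaged live, with live-cell features normalised to solvent control wells. Deviation meant ≥3 of 4 wells beyond the 95th percentile of control Euclidean distances; reproducibility meant a median replicate Pearson correlation above the 95th percentile of non-replicates. Only conditions meeting both were scored as phenotypically active.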

A549-ACTB-RAB5A [2] = test: phenotypically active (imaging signature differs from DMSO and reproducible) at any of 0.3-9 uM (binary (1 = active, 0 = inactive)); higher = active
How it was run: as §1

A549-CANX-COX4 = test: as above
How it was run: as §1

A549-GM130-SQSTM1 [3] = test: as above
How it was run: as §1

A549-TP53BP1-CLTA = test: as above
How it was run: as §1

A549-TUBA1B-RELA = test: as above
How it was run: as §1

HepG2-ACTB-RAB5A [4] = test: as above
How it was run: as §1

HepG2-CANX-COX4 = test: as above
How it was run: as §1

HepG2-GM130-SQSTM1 = test: as above
How it was run: as §1

HepG2-TP53BP1-CLTA = test: as above
How it was run: as §1

HepG2-TUBA1B-RELA = test: as above
How it was run: as §1

WPMY1-ACTB-RAB5A [5] = test: as above
How it was run: as §1

WPMY1-CANX-COX4 = test: as above
How it was run: as §1

WPMY1-GM130-SQSTM1 [6] = test: as above
How it was run: as §1

WPMY1-TP53BP1-CLTA = test: as above
How it was run: as §1

WPMY1-TUBA1B-RELA = test: as above
How it was run: as §1

A549-GM130-SQSTM1 [7] = test: lowest phenotypically active concentration; higher = less potent
How it was run: as §1

WPMY1-ACTB-RAB5A [8] = test: as above
How it was run: as §1

WPMY1-GM130-SQSTM1 [9] = test: as above
How it was run: as §1

HepG2-ACTB-RAB5A [10] = test: as above
How it was run: as §1

Compound	lowest phenotypically active concentration (A549-ACTB-RAB5A [1]) [µM]	phenotypically active (A549-ACTB-RAB5A [2])	phenotypically active (A549-CANX-COX4)	phenotypically active (A549-GM130-SQSTM1 [3])	phenotypically active (A549-TP53BP1-CLTA)	phenotypically active (A549-TUBA1B-RELA)	phenotypically active (HepG2-ACTB-RAB5A [4])	phenotypically active (HepG2-CANX-COX4)	phenotypically active (HepG2-GM130-SQSTM1)	phenotypically active (HepG2-TP53BP1-CLTA)	phenotypically active (HepG2-TUBA1B-RELA)	phenotypically active (WPMY1-ACTB-RAB5A [5])	phenotypically active (WPMY1-CANX-COX4)	phenotypically active (WPMY1-GM130-SQSTM1 [6])	phenotypically active (WPMY1-TP53BP1-CLTA)	phenotypically active (WPMY1-TUBA1B-RELA)	lowest phenotypically active concentration (A549-GM130-SQSTM1 [7]) [µM]	lowest phenotypically active concentration (WPMY1-ACTB-RAB5A [8]) [µM]	lowest phenotypically active concentration (WPMY1-GM130-SQSTM1 [9]) [µM]	lowest phenotypically active concentration (HepG2-ACTB-RAB5A [10]) [µM]
CNCC[C@H](Oc1cccc2ccccc12)c1cccs1 [duloxetine]	9	1 (active)	0 (inactive)	0 (inactive)	0 (inactive)	1 (active)	0 (inactive)	0 (inactive)	0 (inactive)	0 (inactive)	0 (inactive)	0 (inactive)	0 (inactive)	0 (inactive)	0 (inactive)	0 (inactive)				
COc1cc2nccc(Oc3ccc(NC(=O)C4(C(=O)Nc5ccc(F)cc5)CC4)cc3)c2cc1OC	3	1 (active)	0 (inactive)	1 (active)	0 (inactive)	1 (active)	0 (inactive)	0 (inactive)	0 (inactive)	0 (inactive)	0 (inactive)	1 (active)	0 (inactive)	0 (inactive)	0 (inactive)	0 (inactive)	3	3		
CC1CNCCN1S(=O)(=O)c1cccc2cnccc12 (configuration not stated) [H-7 dihydrochloride]	9	1 (active)	0 (inactive)	1 (active)	0 (inactive)	0 (inactive)	0 (inactive)	1 (active)	1 (active)	0 (inactive)	1 (active)	1 (active)	1 (active)	1 (active)	0 (inactive)	1 (active)	9	9	9	
CCN1/C(=C/C(C)=O)Sc2ccc(O)cc21	9	1 (active)	0 (inactive)	0 (inactive)	1 (active)	0 (inactive)	1 (active)	0 (inactive)	0 (inactive)	0 (inactive)	0 (inactive)	1 (active)	0 (inactive)	0 (inactive)	1 (active)	0 (inactive)		9		9
CCC(C)(C)C(=O)O[C@H]1C[C@@H](C)C=C2C=C[C@H](C)[C@H](CC[C@@H]3C[C@@H](O)CC(=O)O3)[C@H]21 [Simvastatin]	3	1 (active)	0 (inactive)	0 (inactive)	1 (active)	0 (inactive)	1 (active)	1 (active)	1 (active)	1 (active)	1 (active)	1 (active)	1 (active)	1 (active)	1 (active)	1 (active)		≤ 0.3	1	1
O=C(/C=C/c1ccc2ccccc2n1)c1ccncc1	9	1 (active)	0 (inactive)	0 (inactive)	0 (inactive)	1 (active)	1 (active)	0 (inactive)	1 (active)	0 (inactive)	1 (active)	1 (active)	0 (inactive)	1 (active)	1 (active)	1 (active)		9	9	3
CC1(CN2CCC(n3c(=O)[nH]c4ccccc43)CC2)OCc2ccccc2-n2cccc21 (configuration not stated)	9	1 (active)	0 (inactive)	0 (inactive)	0 (inactive)	1 (active)	0 (inactive)	0 (inactive)	0 (inactive)	0 (inactive)	0 (inactive)	0 (inactive)	0 (inactive)	1 (active)	0 (inactive)	0 (inactive)			3	
CC(C)c1c(C(=O)Nc2ccccc2)c(-c2ccccc2)c(-c2ccc(F)cc2)n1CC[C@@H](O)C[C@@H](O)CC(=O)O [atorvastatin]	3	1 (active)	0 (inactive)	0 (inactive)	0 (inactive)	0 (inactive)	1 (active)	1 (active)	1 (active)	1 (active)	1 (active)	1 (active)	1 (active)	1 (active)	1 (active)	1 (active)		1	3	3
Fc1ccccc1Nc1nc2nonc2nc1Nc1ccccc1F	9	1 (active)	0 (inactive)	1 (active)	0 (inactive)	1 (active)	0 (inactive)	0 (inactive)	0 (inactive)	1 (active)	1 (active)	1 (active)	1 (active)	0 (inactive)	0 (inactive)	0 (inactive)	3	9		
NC(=O)[C@@H](CCC(F)(F)F)N(Cc1ccc(-c2ncon2)cc1F)S(=O)(=O)c1ccc(Cl)cc1 [avagacestat]	9	1 (active)	0 (inactive)	0 (inactive)	0 (inactive)	0 (inactive)	1 (active)	0 (inactive)	0 (inactive)	0 (inactive)	0 (inactive)	0 (inactive)	0 (inactive)	0 (inactive)	0 (inactive)	0 (inactive)				9
O=c1cc(-c2ccccc2)oc2cc(O)cc(O)c12 [Chrysin]	9	1 (active)	0 (inactive)	1 (active)	0 (inactive)	0 (inactive)	0 (inactive)	0 (inactive)	0 (inactive)	0 (inactive)	0 (inactive)	0 (inactive)	1 (active)	0 (inactive)	1 (active)	0 (inactive)	9			
